Measured values from PubChem BioAssay (NCI).
This is part of a sample that, as a whole, favours compounds with a hit. Of some 83,000 tested, about 20% had one in any assay.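 Percent growth is the endpoint: 0 to 100 indicates growth inhibition (40 means 60% inhibition), 0 means no net growth, and negative values indicate cell death.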 Values without a mark were called inactive. The source made the active and inactive calls. The calls were made as follows: active = growth percent below 10; inactive = the rest.

What was measured:
Experiment in all cases: NCI-60 one-dose screen, 48 h (100 = growth as untreated, 0 = no growth, -100 = all killed)
[1] = tested on: DU-145 prostate; details: 10 µM unless noted
[2] = tested on: K-562 leukemia; details: 10 µM unless noted
[3] = tested on: MALME-3M melanoma; details: 10 µM unless noted
[4] = tested on: MDA-MB-231 breast; details: 10 µM unless noted
[5] = tested on: SF-268 CNS; details: 10 µM unless noted
[6] = tested on: SF-295 CNS; details: 10 µM unless noted
[7] = tested on: SF-539 CNS; details: 10 µM unless noted
[8] = tested on: UACC-257 melanoma; details: 10 µM
[9] = tested on: M14 melanoma; details: 10 µM unless noted
[10] = tested on: HCT-15 colon; details: 10 µM unless noted
[11] = tested on: HT29 colon; details: 10 µM unless noted
[12] = tested on: SNB-75 CNS; details: 10 µM unless noted
[13] = tested on: SNB-19 CNS; details: 10 µM unless noted
[14] = tested on: U251 CNS; details: 10 µM unless noted
[15] = tested on: PC-3 prostate; details: 10 µM unless noted
[16] = tested on: SK-MEL-5 melanoma; details: 10 µM unless noted
[17] = tested on: UACC-62 melanoma; details: 10 µM unless noted
[18] = tested on: LOX IMVI melanoma; details: 10 µM unless noted
[19] = tested on: SK-MEL-28 melanoma; details: 10 µM unless noted
[20] = tested on: RXF 393 renal; details: 10 µM unless noted

SMILES	growth [1]	growth [2]	growth [3]	growth [4]	growth [5]	growth [6]	growth [7]	growth [8]	growth [9]	growth [10]	growth [11]	growth [12]	growth [13]	growth [14]	growth [15]	growth [16]	growth [17]	growth [18]	growth [19]	growth [20]
COc1ccc(NC(=O)Cn2cc(CN3C(=O)c4ccc([N+](=O)[O-])cc4C3=O)nn2)cc1	113%	98.1%	101%	91.4%	109%	113%	100%	97.7%	108%	98.2%	109%	73.9%	93.6%	100%	98.6%	102%	91.3%	97.7%	110%	–
Cc1cc2nc(C(Cl)Cl)nc(-c3ccco3)n2n1	-12.5% (active)	89.7%	108%	64.2%	81.2%	20.3%	66.1%	92.9%	–	–	37.2%	94.5%	62.8%	53.8%	73%	97.8%	78.2%	93.4%	87.6%	12.5%
CC1(C)CC[C@]2(C(=O)N3CCCNCC3)CC[C@]3(C)C(=CC[C@@H]4[C@@]5(C)CCC(=O)C(C)(C)[C@@H]5CC[C@]43C)[C@H]2C1	108%	96.8%	110%	106%	102%	104%	97.2%	105%	110%	103%	102%	124%	98%	100%	88.2%	102%	89.6%	97.2%	104%	–
Cc1cc(O)c(=O)cc2c1C[C@H]1CC(C)(C)/C=C/C[C@]3(C)Oc4cc(=O)c(O)cc(C)c4C[C@H]3C[C@H](O)[C@@]1(C)O2	16.1%	-42.7% (active)	-8.22% (active)	17.4%	16.6%	4.92% (active)	7.55% (active)	–	-25.9% (active)	18.5%	8.78% (active)	23.9%	11.2%	3.83% (active)	–	-46.5% (active)	-41% (active)	6.81% (active)	11.1%	5.24% (active)
CS(=O)(=O)c1ccc(-c2nn(-c3ccccc3)cc2/C=C/C(=O)c2ccc(Br)cc2)cc1	100%	47.3%	71.3%	88.3%	99.4%	104%	102%	96.3%	–	–	97.8%	107%	85.6%	86.1%	89.1%	92.4%	78.9%	67.5%	102%	93.7%
O=C(Cn1cc(CN2C(=O)c3ccc([N+](=O)[O-])cc3C2=O)nn1)Nc1ccc(F)cc1Cl	106%	97.9%	83.3%	92.4%	99.8%	104%	93.9%	97.8%	94.8%	99.5%	102%	92.6%	97.2%	97.3%	92.6%	101%	92.3%	107%	99.9%	–
CCC(C)[C@H]1OC(=O)[C@H](C(C)C)N(C)C(=O)[C@@H](C(C)C)OC(=O)[C@H](C(C)C)N(C)C(=O)[C@@H](C(C)CC)OC(=O)[C@H](C(C)C)N(C)C1=O (some centres not stated)	22%	8.02% (active)	7.55% (active)	2.72% (active)	22.1%	6.32% (active)	13.8%	–	17.6%	11.4%	6.93% (active)	-2.11% (active)	18.1%	12.5%	12.1%	-31.5% (active)	6.11% (active)	7.89% (active)	32.2%	17.2%
COc1c([C@@H](CC(C)C)OC(C)=O)ccc2c1C(=O)OCc1cc(C)cc(O)c1O2	26.7%	16.9%	19%	35.7%	33%	31.8%	55.6%	–	44.3%	17.3%	13.5%	50.6%	36.3%	20.1%	29.8%	8.29% (active)	31.3%	27.5%	59.1%	64.1%
CC[C@H](C)[C@H]1NC(=O)[C@@H]([C@H](O)C(C)C)NC(=O)[C@@H](C)N(C)C(=O)[C@H](C)N(C)C(=O)[C@H](CC(C)C)NC(=O)[C@H](CC(C)C)N(C)C(=O)[C@H](C)N(C)C1=O	1.83% (active)	7.23% (active)	3.72% (active)	8.22% (active)	4.57% (active)	-4.82% (active)	-12.6% (active)	–	-18.2% (active)	1.74% (active)	3.09% (active)	11.2%	5.15% (active)	1.21% (active)	5.5% (active)	-12.4% (active)	-3.83% (active)	-1.35% (active)	-9.11% (active)	-17.8% (active)
Cc1ccc(-c2cc(-c3ccc(N(C)C)cc3)n3c(n2)nc2ccccc23)cc1	87.2%	29.2%	96.1%	66%	88.7%	55%	89.8%	65.8%	77.2%	56.6%	65.8%	94%	50.2%	56.7%	47.8%	-37.6% (active)	35%	83.5%	52.9%	–
N#C/C(=C\c1ccc(-c2ccc(F)cc2)o1)C(=O)Nc1ncc(Cc2ccc(Cl)cc2Cl)s1	-46.5% (active)	15.5%	-52.7% (active)	20.1%	1.24% (active)	3.15% (active)	-2.12% (active)	84.1%	2.18% (active)	-31.7% (active)	6.93% (active)	58.3%	-12.9% (active)	21.9%	1.25% (active)	27.4%	15.9%	-85.6% (active)	39.5%	–
O=C(O)c1ccc(-n2cc(CNc3ccc(Cl)cc3)c(-c3ccc(F)cc3)n2)cc1	103%	83.4%	92.9%	94.2%	104%	87.6%	98.1%	101%	–	79.6%	112%	131%	96.5%	90.4%	–	84.8%	77.4%	84.3%	95.6%	94.9%
O=S(=O)(Nc1ccc(-n2cnc3cc(-c4ccc(O)cc4)ccc32)cc1)C1CC1	95.3%	59.8%	98.5%	84.3%	83.3%	90.1%	71.8%	98.2%	96.6%	85.1%	98.9%	51.3%	83.6%	74.6%	83.4%	88%	73.8%	116%	94.2%	–
C=C(C)C(=O)O[C@H]1C[C@@]2(C)OC(=CC2=O)/C(C)=C\[C@H]2OC(=O)C(=C)[C@H]12	-3.72% (active)	–	6.62% (active)	-33.3% (active)	7.51% (active)	42.1%	-54.6% (active)	-26.3% (active)	-37% (active)	1.22% (active)	1.99% (active)	33.3%	49.1%	6.75% (active)	-2.26% (active)	–	–	-58.6% (active)	–	-53.7% (active)
Cc1ccc(/C=C/c2nn3c(-c4ccco4)nnc3s2)cc1	99.7%	–	106%	110%	104%	95.7%	94.7%	112%	94.8%	96.1%	103%	108%	92.6%	101%	98.4%	98.4%	90.7%	105%	94.1%	95.5%
COC(=O)c1nc(-c2ccc(C)cc2)oc1S(=O)(=O)N1CCN(c2oc(-c3ccccc3)nc2C#N)CC1	104%	–	98.6%	102%	98%	103%	98.6%	111%	74%	98.6%	111%	100%	94.6%	99.4%	99%	100%	92%	89.7%	99.6%	109%
